The source of these data is the OligoGym collection.
Note: reference of the scale not given here.

The first test concerns the target RASSF3. Kind of test: pooled miR-30 sensor sort-seq; sequence = guide strand. The note with it: shRNA.
Regarding TTTGATCTCCTCTTTGCTGAGG, the sensor-assay potency score (higher = more potent) is -0.279.

The sequence TTTGCTGAGGTAACTGTGGGTT gave a sensor-assay potency score (higher = more potent) of 0.0248.

In the case of TTCAAGGTCATCTTCAACTTGT, the sensor-assay potency score (higher = more potent) is 0.533.

TGTATTTATGAACTTTCTCTTT: the sensor-assay potency score (higher = more potent) is -0.702.

As for TCTCTTTCTCAACATCTTGTTG, the sensor-assay potency score (higher = more potent) is -1.22.

Take TAAGTTGTATTTATGAACTTTC: the sensor-assay potency score (higher = more potent) is -0.5.

In the case of TATTTATGAACTTTCTCTTTGA, the sensor-assay potency score (higher = more potent) is -0.498.

Consider TTTATGAACTTTCTCTTTGATC, for which the sensor-assay potency score (higher = more potent) is -0.905.

For the sequence TTCATCTTCTTCCTTGTCCAAG, the sensor-assay potency score (higher = more potent) is -0.91.

Regarding TTTCTCTTTGATCTCCTCTTTG, the sensor-assay potency score (higher = more potent) is -0.943.

For the sequence TTGTCTGTGACTGCTAAGTTGT, the sensor-assay potency score (higher = more potent) is -0.937.

For TCTTTGATCTCCTCTTTGCTGA, the sensor-assay potency score (higher = more potent) is -0.385.

A further test deals with RASSF5. The description is as above. The conditions noted are these: shRNA.
On to TTAAAAAGTGCAAACTTCTGGG, for which the sensor-assay potency score (higher = more potent) came out at 0.479.

In turn, TTCTCTCGCGTGTTGTAGCTGT showed a sensor-assay potency score (higher = more potent) of 0.0292.

As to TTGTCCGTCCTTGTGTATCCGC, the sensor-assay potency score (higher = more potent) is -0.676.

For TTATATATAGCTATATGCCTTT, the sensor-assay potency score (higher = more potent) was -0.531.

TTGTCCACAACCATGAACTTCT: the sensor-assay potency score (higher = more potent) came to 0.0348.

In turn, TGAAGCTACACGAACAAGCTTG came in with a sensor-assay potency score (higher = more potent) of 0.101.

In the case of TTCTCCTTTAGCACAAAGCTGA, the sensor-assay potency score (higher = more potent) was -0.406.

With TTTACAGTTAGTGCAGCGCAGC, the sensor-assay potency score (higher = more potent) is -1.3.

On to TCGCGTGTTGTAGCTGTCGATC, for which the sensor-assay potency score (higher = more potent) was -1.47.

Turning to TTCTGGAAGAGCACTTGTCCGT, the sensor-assay potency score (higher = more potent) is -0.498.

For TTAAGTGTGAACAACAGGCACC, the sensor-assay potency score (higher = more potent) is -0.19.

As for TAGCTGTCGATCTTCTGCTTGA, the sensor-assay potency score (higher = more potent) was -0.141.

The target in another test is RASSF8. The description is as above. The note with it: shRNA.
TTGATTGATTTGTCAATCTGAG: the sensor-assay potency score (higher = more potent) was -0.187.

On to TATTTCTTGAAGTTGATCCTTC, for which the sensor-assay potency score (higher = more potent) was determined as 0.825.

TAAGGCTATGACAACCTCCTGG yielded a sensor-assay potency score (higher = more potent) of 0.0646.

With TTTGCAGTTATTCAGCACCTTT, the sensor-assay potency score (higher = more potent) is -1.3.

For the sequence TTAATTTGTTTTCACATTCTGT, the sensor-assay potency score (higher = more potent) was -0.415.

In turn, TATTTCATTAGATTCCAGCTGT registered a sensor-assay potency score (higher = more potent) of 1.11.

Take TACATCGTTTCTTTTGATCTTT: the sensor-assay potency score (higher = more potent) is -0.624.

As to TTGATCTTTTGCTCTAGACGGA, the sensor-assay potency score (higher = more potent) was -0.232.

In turn, TTAGCTTCTTCAACTCATCTGC showed a sensor-assay potency score (higher = more potent) of 0.759.

For the sequence TTCTATTTCATTAGATTCCAGC, the sensor-assay potency score (higher = more potent) was -0.148.

Regarding TTCTCTATAAGGGTGTACCTTC, the sensor-assay potency score (higher = more potent) was -0.973.

On to TTGAAGTTGATCCTTCAGCTGT, for which the sensor-assay potency score (higher = more potent) was -0.249.

The target in the next test is RBFOX1. Described as above. The note with it: shRNA.
As for TATTTGTCATTACACGTGCTGT, the sensor-assay potency score (higher = more potent) is -1.1.

For the sequence TTTTTATTCATTATCTAGCATC, the sensor-assay potency score (higher = more potent) was -0.945.

The sequence AAACATTTGTCTGAGGTCCGGA showed a sensor-assay potency score (higher = more potent) of 0.142.

Consider TTTAATATCCAACTGATCTTAC, for which the sensor-assay potency score (higher = more potent) is -0.633.
